Hits are enriched below; roughly 15% of the tested compounds scored in any of these assays.
Pf growth 96h: inhibits malaria parasite growth, 96 h. Potency, µM (doses to about 28.7 µM), inactives show at the top dose activity change, negative = inhibition, most hits filed as inhibitors. AID 504834. 320,000 compounds, 6.9% hits. P. falciparum luciferase reporter growth, 96 h; further: potency means the concentration at half of the fitted maximal effect; on the % scale 0 is the no-effect control and ±100 the full control effect
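Cell-based qHTS: luciferase-tagged P. falciparum in erythrocytes (2% hematocrit, 0.05% parasitemia final) incubated with compounds for 96 hours, 37 C, 5% CO2; luciferase detection reagent then added and luminescence measured.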
HCV inh: inhibitors of hepatitis C virus infection. Potency, µM (top dose mostly 41.8 µM), for inactives: top-dose activity change, negative = inhibition, most hits filed as inhibitors. Huh7.5.1 HCVcc-Cre infection, luciferase reporter, 44 h. AID 651820. 340,000 compounds, 3.4% hits; further: potency means the concentration at half of the fitted maximal effect; on the % scale 0 is the no-effect control and ±100 the full control effect
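A cell-based infection assay in which seeded cells (1,000 per well) receive test compound after 4 h, are inoculated with HCVcc-Cre at approximately 0.5 moi, and are incubated 44 h before luminescence detection.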
HCMV inh: human cytomegalovirus inhibition; HFF cells, HCMV-luciferase reporter, 72 h; stronger effect = lower value; activity change, negative = inhibition, % at 57.5 µM; 410,000 compounds, 4.5% hits; AID 1259415; in the data active means activity change below about -60%; inconclusive means no clear call, values can overlap the other calls; inactive means above about -39%; further: on the % scale 0 is the no-effect control and ±100 the full control effect
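After 16 h attachment at 37C, HFF cells received test compound and HCMV-luciferase (1 PFU/cell); reporter luminescence read 72 h later, data normalized against buffer-only and known inhibitor Salinomycin.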
SARS PLP yeast: blocks SARS-CoV papain-like protease in a yeast assay. S. cerevisiae expressing SARS-CoV PLpro, growth rescue. Potency, µM (top dose mostly 32.9 µM), for the others: top-dose activity, positive = growth rescue, most hits filed as activators. 330,000 compounds, 0.19% hits. AID 485353; calls by dose curve; further: potency means the concentration at half of the fitted maximal effect; 0% is about no effect; nearly all actives have a fitted effect of over 55% in size
Pf growth 48h: P. falciparum growth inhibition at 48 hours (one generation) | P. falciparum luciferase growth in erythrocytes, 48 h | Potency, µM (series often up to 28.7 µM), for inactives: top-dose activity change, negative = inhibition, actives largely listed as inhibitors | 310,000 compounds, 5.9% hits; further: potency means the concentration at half of the fitted maximal effect; on the % scale 0 is the no-effect control and ±100 the full control effect
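Erythrocytes infected with P. falciparum carrying an integrated firefly luciferase reporter (2% hematocrit, 0.1% parasitemia final) were exposed to compounds in RPMI 1640 with 0.5% Albumax at 37 C, 5% CO2. Growth inhibition was scored as reduced luminescence.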
Sm TGR block: blocks Schistosoma mansoni thioredoxin glutathione reductase. Q962Y6. purified TGR, DTNB reduction, TNB absorbance 405 nm. Potency, µM (series often up to 114 µM), for the others: top-dose activity change, negative = inhibition, actives largely listed as inhibitors. 360,000 compounds, 3% hits; further: potency means the concentration at half of the fitted maximal effect; on the % scale 0 is the no-effect control and ±100 the full control effect; nearly all actives have a fitted effect of over 60% in size
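Kinetic colorimetric format: TGR-catalysed, NADPH-driven DTNB reduction monitored via TNB absorbance. Enzyme dispensed at 20 nM; compound exposure 15 min at room temperature before reaction start.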
Numbers without * were called inactive; u = inconclusive; x = no result shown; [ ] = dose if it differs, or a comment. Unless noted, the call rests on the fitted dose curve; in most records, active means well fitted curve in the direction sought with a large enough effect; inconclusive means small, poorly fitted or top-dose-only effect, or another doubt; inactive means no such curve, though single readings can be large; an effect the other way counts as inactive or inconclusive.

SMILES | Pf growth 96h | HCV inh | HCMV inh | SARS PLP yeast | Pf growth 48h | Sm TGR block
Cc1ccc(SC2CC(=O)N(c3ccc4c(c3)OCCO4)C2=O)cc1 (configuration not stated) | -31.9%[5.75 µM] | -10.8% | -10.2 | -5.5% | 22.4% | u
CCN(CC1COc2ccccc2O1)C(=S)NCCCN(C)C (configuration not stated) | 10.4µM* | -23.2% | u | 1.0% | 90.8% | 1.1%
CC1CCc2c(C(=O)OCC(=O)Nc3cccc(S(=O)(=O)N4CCCCCC4)c3)csc2C1 (configuration not stated) | 84.8% | 7.08µM* | u | -26.8% | 29.9% | 5.1%
Cc1cccc(C(=O)Oc2ccc(/C=N/NC(=O)c3cc(O)cc(O)c3)cc2)c1 | 38.3% | 20.8% | u | 7.2% | u | 1.9%
Fc1ccc(-c2[nH]ncc2CN2CCN(c3ccc(F)cc3)CC2)cc1 | 7.1% | 9.2% | 37.8 | -1.0% | 5.4% | 14.0%
Cc1noc(C)c1COC(=O)c1csc2c1CCC(C)C2 (configuration not stated) | u | u | -6.5 | -7.7% | 11.7µM* | -0.4%
COc1ccc(Nc2nnc(-c3ccc(C)c(S(N)(=O)=O)c3)c3ccccc23)cc1 | x | x | u | x | x | -7.9%
CCC1Sc2ccc(S(=O)(=O)Nc3ccc(OC)cc3)cc2NC1=O (configuration not stated) | u | -14.9% | -10.9 | 4.8% | 9.1% | -10.5%
O=C(OCC(=O)N1CCCCC1)c1cc2ccccc2cc1O | 9.28µM* | -1.7% | -8.3 | -5.2% | 52.0% | -2.8%
Cc1ccc(-n2nnnc2-c2cnc(-c3cccnc3)nc2C(F)(F)F)cc1 | u | 10µM* | u | 8.1% | x | -18.5%
COc1ccc2c(C)c(Cl)c(=O)oc2c1 | -11.6% | -6.6% | 4.7 | 0.9% | 0.0% | 0.0%
O=C(c1ccc(OC2CCN(CCc3ccccc3)CC2)cc1)N1CCCC1 | u | x | -63.4* | -4.0% | -21.1% | -3.0%
O=C(NCCCN1CCN(c2ccccc2)CC1)c1nnc(Cc2c(F)cccc2Cl)o1 | x | x | -12.5 | x | x | 7.9%
CCCCn1c(SCC(N)=O)nc2sc3c(c2c1=O)CCC3 | u | u | 24.2 | -3.8% | -4.5% | -17.0%
CC(C)(C)Nc1c([N+](=O)[O-])c(=O)sc2ccccc12 | -16.6% | -29.1% | 13.7 | 3.2% | 18.9% | -6.1%
COC(=O)c1cc(NC(=O)c2ccc3c(c2)NC(=O)c2ccccc2S3)cc(C(=O)OC)c1 | -24.1% | x | -8.4 | -5.1% | 1.2% | -3.9%
CC1(CCCN2C(=O)c3ccccc3C2=O)OCCO1 | x | 6.6% | -19.7 | x | x | x
CCCCC(CC)COC1(c2ccccc2)OC(=O)c2ccccc21 (configuration not stated) | 8.28µM* | x | 39.8 | -23.4% | 9.28µM* | 2.8%
Cc1cc(NC(=O)CCC(=O)N(Cc2ccco2)C2(C(=O)NC3CCCCC3)CCCC(C)C2)no1 (configuration not stated) | u | -19.7% | -28.1 | -0.2% | -28.3% | -15.3%
COc1ccc(C(=O)CCc2ccc(OC)c(OC)c2)cc1 | x | u | -80.4* | x | x | x
Cc1cc(NC(=O)CCC(=O)N(c2ccccc2)C(C(=O)NC2CCCCC2)c2cccs2)no1 (configuration not stated) | 8.28µM* | 1.5% | -64.6* | -13.2% | u | -2.3%
Cc1nc2c(c3c1[nH]c1ccccc13)C(O)CC(C)(C)C2 (configuration not stated) | 26.7% | u | -89.8* | -16.0% | u | -6.1%
O=C(c1cn(-c2ccccc2)nc1-c1cccc(Br)c1)N1CCOCC1 | 0.0% | u | -63.4* | -0.7% | u | x
Cc1ccc(-n2nc3c(N4CCC(C(=O)N5CCCCC5)CC4)nnc(C)c3c2C)cc1 | x | x | -39.4 | x | x | -7.3%
CCOc1ccccc1/C=N/Nc1ccc(Cl)nn1 | -28.5% | u | -24.5 | -1.0% | x | -7.6%
SMILES | Pf growth 96h | HCV inh | HCMV inh | SARS PLP yeast | Pf growth 48h | Sm TGR block
CCCCC(=O)OCC(=O)N1N=C(c2c[nH]c3ccccc23)C(O)C1c1ccc(OC)cc1 (configuration not stated) | -5.8% | u | -60.8* | 1.5% | x | -11.4%
Cc1cc(C)c(S(=O)(=O)Nc2ccccc2C(=O)N2CCCC2)c(C)c1 | u | 12.3% | -14.7 | -5.5% | -13.7% | -11.6%
CCOC(=O)c1c(NC(C)=O)c2c3c(sc2n1Cc1cccc(Cl)c1)CCCC3 | x | x | -83.6* | x | x | 7.0%
CC(C)c1nn2c(=O)cc(COC(=O)c3ccco3)nc2s1 | x | x | -8.5 | x | x | -0.3%
COc1cc2c(C(=O)N3CCN(c4ccc(F)cc4)CC3)cn(CC(C)C)c(=O)c2cc1OC | x | x | -4.9 | x | x | -5.9%
CCN1CCN(c2ccc(S(=O)(=O)N3CCCCC3)cc2NC(=O)Cc2ccc(OC)cc2)CC1 | 5.86µM* | -2.5% | 15.5 | 3.3% | 9.28µM* | 6.6%
OCCC1CN(Cc2ccc(Oc3ncccn3)cc2)CCN1C1CCCCC1 (configuration not stated) | 18.1% | 6.9% | -25.0 | 1.3% | 10.4% | -10.9%
COc1ccc(/C=C/C(=O)Nc2ccc3nc4c(c(Nc5ccc(OC)c(OC)c5)c3c2)CCCC4)cc1 | x | x | -98.8* | x | x | -10.8%
Cc1ccnc(NC(c2ccncc2)c2c(C)[nH]c3ccccc23)c1 (configuration not stated) | u | 4.8% | -21.1 | -1.1% | -1.7% | 2µM*
Cc1onc(-c2ccccc2)c1C(=O)N/N=C/c1cc(Br)c(Br)o1 | 13.1µM* | -15.9% | -28.0 | -27.8% | u | -12.2%
COc1ccc(/C=C(/NC(=O)c2ccccc2OC)C(=O)Nc2ccc(C(=O)O)cc2)cc1 | 9.28µM* | -1.3% | -22.8 | -6.0% | -8.6% | 0.9%
Cc1ccnc(NC(=O)CCc2c[nH]c3ccccc23)c1 | 85.5% | u | 29.7 | -9.6% | 100.4% | 79.4%
COc1cc(C2C3=C(COC3=O)OC(C)(C)Oc3cc4c(cc32)OCO4)cc(OC)c1OC (configuration not stated) | x | u | -79.9* | x | x | x
COc1ccc(COC(=O)C2=C(C)NC(=O)NC2c2ccc(O)c(OC)c2)cc1 (configuration not stated) | 10.4µM* | -17.4% | -68.1* | -2.5% | x | 1.7%
COc1ccc(CNC(=O)c2cccc(N3CCCS3(=O)=O)c2)cc1 | x | x | -17.6 | x | x | 12.5%
Nc1ccn([C@@H]2O[C@H](COS(=O)(=O)O)[C@@H](O)[C@H]2O)c(=O)n1 | x | 0.8% | 6.1 | 5.0% | x | x
COc1ccccc1NC(=O)c1cc2c(n(-c3ccc(C)cc3)c1=O)CC(C)(C)CC2=O | x | x | 20.1 | x | x | -6.4%
c1cncc(CNc2ncnc3sccc23)c1 | 27.1% | -28.0% | -12.8 | -1.1% | 13.5% | 4.6%
CC1(C)CN(c2ccccc2)C(=O)[C@H]1CC(=O)Nc1ccccc1 | x | x | -11.4 | x | x | x
O=C(Nc1cccc(Cl)c1Cl)C1CCCO1 (configuration not stated) | u | 0.9% | 7.3 | 0.7% | 0.5% | -16.2%
CN(C)S(=O)(=O)c1ccc2c(c1)Cc1cc(S(=O)(=O)N(C)C)ccc1-2 | 22.4% | 2.4% | -35.5 | -2.5% | 11.2% | 9.5%
N=c1oc2ccc(Br)cc2cc1C(=O)NCc1ccc(F)cc1 | 2.62µM* | 4.2% | -36.4 | -3.5% | -1.6% | -16.6%

Source: PubChem BioAssay
